HPGD block = qHTS Assay for Inhibitors of HPGD (15-Hydroxyprostaglandin Dehydrogenase); 150,000 tested, 4.3% active; AID 894, 2007; Potency, µM, for inactives: top-dose activity change, negative = inhibition, actives largely listed as inhibitors; purified HPGD, NADH fluorescence kinetic, PGE2 substrate; active = well fitted inhibition curve with a large enough effect, not every such curve was filed as active; inconclusive = small, poorly fitted or top-dose-only effect, or another doubt; inactive = no such curve, though single readings can be large or run the other way; note: % is set by controls: 0 for no effect and ±100 for the full control effect
Target sequence (P15428 whole entry, looked up): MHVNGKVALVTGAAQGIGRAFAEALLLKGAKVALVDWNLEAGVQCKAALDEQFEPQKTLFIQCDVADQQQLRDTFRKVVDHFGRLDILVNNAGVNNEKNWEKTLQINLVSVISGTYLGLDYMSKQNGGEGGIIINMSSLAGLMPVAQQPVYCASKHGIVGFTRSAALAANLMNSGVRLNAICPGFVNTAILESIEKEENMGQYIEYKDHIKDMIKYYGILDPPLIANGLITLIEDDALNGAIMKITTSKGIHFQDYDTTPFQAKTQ
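NADH formation kinetics: reaction with 30 uM PGE2 and 1 mM NAD+ (final), 20 nM enzyme, Tris-HCl pH 8 with Tween 20, after 15 min compound preincubation at room temperature. Fluorescence change, last versus first of five reads.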
LMNA splice mod = qHTS Assay for Modulators of Lamin A Splicing | HeLa LMNA splicing GFP/RFP minigene ratio, 48 h | 200,000 tested, 0.01% active | Potency, µM (top dose mostly 46.1 µM), inactives show top-dose ratio change, negative = inhibition, hits mostly inhibitors | AID 1487, 2009; active = well fitted inhibition curve with a large enough effect in the signal ratio, with a control signal flat, not every such curve was filed as active; inconclusive = small, poorly fitted or top-dose-only effect, or effect the other way, or a change in a side signal; the % refers to the signal ratio; note: % is set by controls: 0 for no effect and ±100 for the full control effect
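S3 HeLa cells stably expressing lamin A-EGFP splicing minigene plus DsRed2, 600 cells/well, 48 h compound exposure at 37C. Laser-scanning cytometry; analysed as GFP (500-530 nm)/RFP (575-640 nm) total intensity ratio; 0.5% DMSO vehicle.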
ALDH1A1 block = qHTS Assay for Inhibitors of Aldehyde Dehydrogenase 1 (ALDH1A1). Aldehyde dehydrogenase 1A1 (Homo sapiens), P00352. Purified ALDH1A1, NADH fluorescence, propionaldehyde substrate. Potency, µM (highest dose often 75.3 µM), for the others: at the top dose activity, negative = inhibition, actives largely listed as inhibitors. 220,000 tested, 7.3% active; active = well fitted inhibition curve with a large enough effect, not every such curve was filed as active; inconclusive = small, poorly fitted or top-dose-only effect, or another doubt; inactive = no such curve, though single readings can be large or run the other way;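 note: plate controls were no enzyme wells and a reference inhibitor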
Target sequence (P00352 whole entry, looked up): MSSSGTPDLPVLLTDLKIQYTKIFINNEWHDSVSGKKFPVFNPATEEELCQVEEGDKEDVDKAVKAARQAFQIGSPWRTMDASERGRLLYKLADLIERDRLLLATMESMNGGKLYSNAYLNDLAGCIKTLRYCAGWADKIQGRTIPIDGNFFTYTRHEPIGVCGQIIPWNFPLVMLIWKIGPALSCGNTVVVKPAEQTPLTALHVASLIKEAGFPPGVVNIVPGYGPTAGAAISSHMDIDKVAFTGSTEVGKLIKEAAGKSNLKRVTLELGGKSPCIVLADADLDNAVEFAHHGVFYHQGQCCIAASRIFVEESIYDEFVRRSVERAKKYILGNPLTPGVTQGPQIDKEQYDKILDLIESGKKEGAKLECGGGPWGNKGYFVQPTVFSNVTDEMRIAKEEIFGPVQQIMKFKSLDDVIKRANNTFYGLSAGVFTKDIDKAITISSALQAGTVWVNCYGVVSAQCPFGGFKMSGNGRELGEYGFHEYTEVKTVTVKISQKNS
HttQ103 aggreg = qHTS Multiplex Assay to Identify Dual Action Probes in a Cell Model of Huntington: Aggregate Formation (GFP). 220,000 tested, 1.1% active. PC12 HttQ103-GFP aggregates, Acumen cytometry, 40 h. Potency, µM (titrated, usually from 46.1 µM), inactives show at the top dose activity change, negative = inhibition, most hits filed as inhibitors; note: % is set by controls: 0 for no effect and ±100 for the full control effect; nearly all actives have a fitted effect of over 60% in size
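Inducible Q103 Huntingtin exon 1–GFP PC12 line, 1500 cells/well in phenol red free DMEM with 5% equine and 5% calf serum. Tebufenozide 100 nM induced expression; compounds titrated; aggregates quantified by cytometry.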
KinaseGlo FLuc = Counterscreen for Luciferase (Kinase-Glo TM) Inhibition | 200,000 tested, 0.28% active | Kinase-Glo luciferase, ATP luminescence, 8 min | Potency, µM (top dose mostly 38.3 µM), inactives show top-dose activity change, negative = inhibition, most hits filed as inhibitors | Luciferin 4-monooxygenase (Photuris pensylvanica), Q27757; note: % is set by controls: 0 for no effect and ±100 for the full control effect; nearly all actives have a fitted effect of over 60% in size
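Kinase-Glo luciferase light output from ATP and luciferin was measured with 10 uM ATP, within the enzyme's linear range. Buffer: 50 mM imidazole pH 7.2, 50 mM KCl, 7 mM MgCl2, 0.01% Tween 20, 0.05% BSA; luminescence read after 8 min at ambient temperature.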
HTT ATP protect = qHTS Multiplex Assay to Identify Dual Action Probes in a Cell Model of Huntington: Cytoprotection (ATP); PC12 HTT-Q103 induced, cytoprotection, ATP luminescence, 40 h; Potency, µM (highest dose often 56.4 µM), inactives show cytoprotection (ATP increase), most hits filed as activators; 230,000 tested, 0.14% active; note: % of control where 0% means no effect; nearly all actives have a fitted effect of over 45% in size
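ATP quantification (ATPlite) reports survival of PC12 cells in which tebufenozide, 100 nM final, switches on Htt exon 1 with 103 glutamines linked to GFP; compounds are titrated.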
* = called active by the depositor; [ ] = remark or other dose. The list is not random: actives were taken first. Their share in the collection is about 9%. Unless noted, calls come from the whole dose curve; as a rule, active = well fitted curve in the direction sought with a large enough effect; inconclusive = small, poorly fitted or top-dose-only effect, or another doubt; inactive = no such curve, though single readings can be large; an effect the other way counts as inactive or inconclusive. Potency is the fitted concentration of half-maximal effect.

How did CCSc1nc2c(c(=O)[nH]1)C(c1ccccn1)C1=C(CC(C)(C)CC1=O)N2 (stereo not given) do in these assays?
HPGD block: inconclusive; LMNA splice mod: 16%; ALDH1A1 block: inconclusive; HttQ103 aggreg: -4%; KinaseGlo FLuc: -1%; HTT ATP protect: -11%

How did CC1CCCCN1C(=S)NC(=O)c1cccs1 (stereo not given) do in these assays?
HttQ103 aggreg: -14%[9.22 µM]; HTT ATP protect: 12%[10 µM]

What do the screens show for `O=C(COC(=O)Cc1ccccc1[N+](=O)[O-])NCC1CCCCC1`?
ALDH1A1 block: -15%; HttQ103 aggreg: 5%; KinaseGlo FLuc: -3%; HTT ATP protect: -18%

Results for CN1C(=O)CSc2ccc(NC(=O)NCCC3=CCCCC3)cc21 ?
HPGD block: -9%; LMNA splice mod: 13%; ALDH1A1 block: 7.9µM*; HttQ103 aggreg: -2%[9.22 µM]; KinaseGlo FLuc: 2%; HTT ATP protect: -12%

What do the screens show for `CCN(C(=O)/C=C/c1ccc2c(c1)OCO2)c1ccccc1`?
HPGD block: 28µM*; LMNA splice mod: 1%; ALDH1A1 block: -15%; HttQ103 aggreg: 19%; KinaseGlo FLuc: -5%; HTT ATP protect: 13%[10 µM]

Results for O=C(O)CC1=C(O)C(=O)N(c2ccccc2)C1c1ccccc1 (stereo not given) ?
HPGD block: -16%; LMNA splice mod: 8%; ALDH1A1 block: 6.3µM*; HttQ103 aggreg: 14%; KinaseGlo FLuc: 4%; HTT ATP protect: 16%[1.9 µM]

How did Cn1c(O)c(N=N/C(=N/c2ccccn2)c2ccccn2)c2cc(Br)ccc21 do in these assays?
HPGD block: 22µM*; ALDH1A1 block: 14µM*; KinaseGlo FLuc: -6%

What do the screens show for `c1ccc(CCn2nnnc2CN2CCCc3ccccc32)cc1`?
HPGD block: -5%; LMNA splice mod: 20%; ALDH1A1 block: -12%; HttQ103 aggreg: 11%; KinaseGlo FLuc: -1%; HTT ATP protect: 12%[10 µM]

What do the screens show for `Nc1ccccc1S(=O)(=O)c1ccccc1N`?
HPGD block: -7%; LMNA splice mod: 11%; ALDH1A1 block: 5%; HttQ103 aggreg: 5%; KinaseGlo FLuc: -2%; HTT ATP protect: -11%

How did OC(COc1ccc2c(c1)OCO2)CN1CCCCC1 (stereo not given) do in these assays?
LMNA splice mod: -2%[46 µM]; ALDH1A1 block: 3%; HttQ103 aggreg: -1%; KinaseGlo FLuc: 2%; HTT ATP protect: -21%

What do the screens show for `O=C(O)C1CCCCC1C(=O)Nc1cc(Cl)ccc1Cl` (stereo not given)?
HPGD block: -9%; LMNA splice mod: -2%; ALDH1A1 block: -8%; HttQ103 aggreg: -13%; KinaseGlo FLuc: -3%; HTT ATP protect: 6%

What do the screens show for `CN(c1nc2c(c(=O)n(C)c(=O)n2C)n1CC(=O)c1ccccc1)C1CCCCC1`?
HPGD block: -8%; LMNA splice mod: 8%; ALDH1A1 block: 28µM*; HttQ103 aggreg: -4%; KinaseGlo FLuc: 3%; HTT ATP protect: -13%[0.074 µM]

What do the screens show for `CCOC(=O)C1=C(C)N=C2SC(C)C(=O)N2C1c1ccc(OC(C)=O)c(OCC)c1` (stereo not given)?
HPGD block: -1%; LMNA splice mod: -7%; ALDH1A1 block: 4%; HttQ103 aggreg: -9%; KinaseGlo FLuc: -2%; HTT ATP protect: 15%[10 µM]

What do the screens show for `COCCNC(=O)CSc1nnc(NC(=O)Nc2ccc(C)cc2)s1`?
LMNA splice mod: 3%[46 µM]

How did C/C(=N\NC(=O)c1ccc(CN2CCOCC2)cc1)c1cccc([N+](=O)[O-])c1 do in these assays?
HPGD block: -6%; LMNA splice mod: inconclusive; ALDH1A1 block: 19µM*; HttQ103 aggreg: -1%; KinaseGlo FLuc: 2%; HTT ATP protect: -28%[10 µM]

How did O=C(CSc1ncnc2ccccc12)c1ccco1 do in these assays?
ALDH1A1 block: 11µM*; HttQ103 aggreg: -9%; KinaseGlo FLuc: -20%; HTT ATP protect: -40%

How did O=C(/C=C/c1ccc([N+](=O)[O-])cc1)Nc1cccnc1 do in these assays?
HPGD block: -24%; LMNA splice mod: 10%; ALDH1A1 block: 8.9µM*; HttQ103 aggreg: 1%; KinaseGlo FLuc: inconclusive; HTT ATP protect: -108%

Results for CN1CCN(C(=S)NC(=O)/C=C/c2cccc3ccccc23)CC1 ?
HPGD block: -8%; LMNA splice mod: 7%; ALDH1A1 block: -1%; HttQ103 aggreg: 22%; KinaseGlo FLuc: 1%; HTT ATP protect: 4%

How did NC(=O)C1CCN(C2=C(Cl)C(=O)c3ccccc3C2=O)CC1 do in these assays?
HPGD block: 14µM*; LMNA splice mod: inconclusive; ALDH1A1 block: inconclusive; HttQ103 aggreg: 5%; KinaseGlo FLuc: inconclusive; HTT ATP protect: 5%

Results for S=C(Nc1ccc2c(c1)OCCO2)Nc1ccc2c(c1)OCO2 ?
ALDH1A1 block: 22µM*; HttQ103 aggreg: -9%; KinaseGlo FLuc: -3%

What do the screens show for `Cc1ccc(NC(=O)CSc2nnc(-c3cccs3)o2)cc1S(=O)(=O)N(C)C`?
ALDH1A1 block: inconclusive; HttQ103 aggreg: 9%; KinaseGlo FLuc: 5%; HTT ATP protect: 12%

How did Cc1ccc(CNC(=O)c2cc3c(-c4ccc(Cl)cc4)nn(C)c3s2)o1 do in these assays?
HPGD block: inconclusive; LMNA splice mod: 12%; ALDH1A1 block: inconclusive; HttQ103 aggreg: 8.9µM*; KinaseGlo FLuc: -3%; HTT ATP protect: -24%

What do the screens show for `COc1cc(NS(=O)(=O)c2ccc(F)cc2)c(C(=O)O)cc1OC`?
HPGD block: -11%; LMNA splice mod: -4%; ALDH1A1 block: 0%; HttQ103 aggreg: 20%; KinaseGlo FLuc: -1%; HTT ATP protect: 7%

How did CCCn1c(N2CCN(CC(=O)Nc3ccc4c(c3)OCCO4)CC2)nc2ccccc21 do in these assays?
HPGD block: -7%; LMNA splice mod: -7%; ALDH1A1 block: 25µM*; HttQ103 aggreg: -2%; KinaseGlo FLuc: 4%; HTT ATP protect: -7%[10 µM]

Results for CC(C)CC(COCc1cccc(Cl)c1)N1CCN(C(=O)c2cccc(C(F)(F)F)c2)CCC1=O (stereo not given) ?
HPGD block: -18%; LMNA splice mod: inconclusive; ALDH1A1 block: -6%; HttQ103 aggreg: 2%; KinaseGlo FLuc: 1%

How did CC(=O)Nc1ccc(NC(=O)CSc2nnc(-c3ccco3)n2Cc2ccco2)cc1 do in these assays?
HPGD block: -10%; LMNA splice mod: -9%; ALDH1A1 block: 20µM*; HttQ103 aggreg: 29%; KinaseGlo FLuc: 3%; HTT ATP protect: -25%

High-throughput results as filed in PubChem.
